Measurements taken from PubChem BioAssay AID602281 (The Scripps Research Institute Molecular Screening Center, 2012).
The whole screen tested about 360,000 compounds, of which about 2,900 (0.81%) were called active.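 Rule for the calls: active = inhibition above the mean inhibition across every tested compound plus 3 SD (cut at about 22% in these data); inactive = the rest.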 The entries come from a sample that favours actives as a whole.

molecular target: Perilipin-5 (Homo sapiens) + 1-acylglycerol-3-phosphate O-acyltransferase ABHD5 (Homo sapiens) (UniProt Q00G26+Q8WTS1); assay: ABHD5-PLIN5 interaction inhibitors, primary screen, cell lysate, split luciferase complementation, luminescence (AID 602281);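 note: 0% = DMSO only wells and the 100% control is not disclosed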; details: Split G. princeps luciferase complementation, 4 h, at 4 µM, stronger effect = higher value
Sequence (Q00G26 whole entry, looked up): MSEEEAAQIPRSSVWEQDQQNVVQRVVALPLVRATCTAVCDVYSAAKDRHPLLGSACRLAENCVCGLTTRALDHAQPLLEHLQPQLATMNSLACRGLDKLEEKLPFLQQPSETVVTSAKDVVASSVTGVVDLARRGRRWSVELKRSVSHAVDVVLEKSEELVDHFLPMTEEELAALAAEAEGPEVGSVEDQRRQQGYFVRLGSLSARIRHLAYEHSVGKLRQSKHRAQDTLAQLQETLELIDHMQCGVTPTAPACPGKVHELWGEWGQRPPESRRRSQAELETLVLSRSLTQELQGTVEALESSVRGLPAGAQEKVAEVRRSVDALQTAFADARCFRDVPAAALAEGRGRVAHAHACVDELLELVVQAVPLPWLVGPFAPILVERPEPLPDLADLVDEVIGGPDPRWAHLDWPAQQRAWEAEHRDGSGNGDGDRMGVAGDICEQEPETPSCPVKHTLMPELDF
Sequence (Q8WTS1 whole entry, looked up): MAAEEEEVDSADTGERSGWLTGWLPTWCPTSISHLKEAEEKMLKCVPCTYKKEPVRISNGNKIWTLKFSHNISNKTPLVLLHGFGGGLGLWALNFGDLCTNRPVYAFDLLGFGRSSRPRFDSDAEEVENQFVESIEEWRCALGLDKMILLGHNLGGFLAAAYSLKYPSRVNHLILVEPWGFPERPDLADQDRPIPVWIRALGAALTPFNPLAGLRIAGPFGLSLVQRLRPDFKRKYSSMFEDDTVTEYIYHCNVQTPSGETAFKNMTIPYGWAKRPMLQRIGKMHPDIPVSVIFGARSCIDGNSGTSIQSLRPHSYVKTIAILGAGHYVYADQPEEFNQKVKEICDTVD

Row | SMILES | inhibition
1 | O=C1C(Cl)=C(Oc2ccccc2)C(=O)c2ccccc21 | 84.3% (active)
2 | CCC(=O)N1CCc2cc(Br)c(S(=O)(=O)NCCN3CCCCC3CC)cc21 (configuration not stated) | 6.34% (inactive)
3 | CC(C)OCCCNC(=O)CNC(=O)c1cccs1 | 3.5% (inactive)
4 | Cc1cc(C)c(C#N)c(SCS(=O)c2ccc(C(C)(C)C)cc2)n1 (configuration not stated) | 5.68% (inactive)
5 | FC(F)(F)c1cc(-c2ccco2)nc(NCc2ccc(Cl)cc2)n1 | -5.83% (inactive)
6 | O=S(=O)(NCc1cccnc1)c1ccc(Cl)nc1 | 5.93% (inactive)
7 | CCN(C(=O)COC(=O)c1cc(NS(=O)(=O)c2ccc(Cl)c([N+](=O)[O-])c2)ccc1O)C1CCCCC1 | -3.6% (inactive)
8 | COc1ccccc1-c1sc2ccccc2c1-c1ccc(Br)nc1 | -7.49% (inactive)
9 | CCOc1cc(C(=O)Nc2c(C)ccc3nsnc23)cc(OCC)c1OCC | -10.9% (inactive)
10 | CC(C)[C@H](NC(=O)c1ccc(F)cc1)C(=O)OCC(=O)NC(=O)c1cccn1C | -4.59% (inactive)
11 | CCc1ccccc1S(=O)(=O)Cc1ccc(C(=O)NCCc2ccccc2)o1 | 0.54% (inactive)
12 | O=C(O)c1ccc(S(=O)(=O)N2CCC(Cc3ccccc3)CC2)cc1 | -8.86% (inactive)
13 | O=C(Nc1ccccc1C(F)(F)F)N1CCCC1c1cccnc1 (configuration not stated) | 11.2% (inactive)
14 | CC1(OC(=O)C2CCCC2)C(=O)C=C2C=C(c3ccc(C#N)cc3)OC=C2C1=O (configuration not stated) | 22.6% (active)
15 | NC(=S)Nc1c(Cl)cccc1Cl | -3.54% (inactive)
16 | CSc1sc(C(=O)NC(=O)NCc2cccnc2)c(C)c1-c1ccon1 | 6.42% (inactive)
17 | O=C(/C=C/c1ccc(OCc2c(F)cccc2Cl)cc1)N1CCOCC1 | -6.95% (inactive)
18 | C=CCN(c1ccc(C(N)=O)cc1)S(C)(=O)=O | 0.17% (inactive)
19 | COc1cc(C2/C(=C(\O)c3ccc4c(c3)CC(C)O4)C(=O)C(=O)N2Cc2ccco2)ccc1O (configuration not stated) | 11.1% (inactive)
20 | CC(C)n1cnc2c(NCc3ccccc3)cc(OCC3CCN(C)CC3)cc21 | 52.1% (active)
21 | O=C(/C=C/c1ccc(Cl)c([N+](=O)[O-])c1)c1ccc(O)cc1 | 67.9% (active)
22 | FC(F)(F)C1CCCN(c2nsc3ccccc23)C1 (configuration not stated) | 28.5% (active)

Row | SMILES | inhibition
23 | COC(=O)C[C@H]1C=C[C@H](NC(=O)c2ccc(F)cc2)[C@@H](CO)O1 | 7.9% (inactive)
24 | CCC1(c2ccccc2)NC(=O)N(CC(=O)Nc2ccccc2C(=O)NC2CCCC2)C1=O (configuration not stated) | -4.04% (inactive)
25 | CCN1CCC(O)(/C=C/c2ccc(C)cc2)C(C(=O)/C=C/c2ccc(C)cc2)C1 (configuration not stated) | 75% (active)
26 | Cc1ccc(NC(=O)Cn2sc3ccccc3c2=O)cc1 | 71.6% (active)
27 | O=C(NNc1c2ccccc2nc2ccccc12)c1cc2ccccc2cc1O | 26.3% (active)
28 | CS(=O)(=O)N1CCCCC1c1cc(C(=O)NCc2ccccc2)no1 (configuration not stated) | -1.92% (inactive)
29 | Cc1cc(C)c(S(=O)(=O)N2CCOCC2)cc1C | 2.37% (inactive)
30 | CCOCCCNC(=O)c1ccc(CS(=O)(=O)c2cccc(C(F)(F)F)c2)o1 | 9.27% (inactive)
31 | O=c1[nH]c(/C=C\c2cccc(C(F)(F)F)c2)nc(O)c1[N+](=O)[O-] | 42.7% (active)
32 | CCN(C(=O)c1ccc(Br)cc1)c1ccccc1 | 0.98% (inactive)
33 | Cc1ccc(NC(=O)CCC(=O)c2ccc(Br)cc2)cc1 | 4.03% (inactive)
34 | CCc1ccccc1NC(=O)c1cc(-c2ccc3c(c2)OCO3)on1 | -4.14% (inactive)
35 | OCCCC1CCCCN1Cc1nc(Cc2ccccc2Cl)no1 (configuration not stated) | 0.62% (inactive)
36 | CC(C)(C)C(=O)N1CCC[C@@]1(CO)C(=O)O | 0.41% (inactive)
37 | Cc1cc2c(c(=O)n1C)C(C(C)C)C(C#N)=C(N)O2 (configuration not stated) | 1.5% (inactive)
38 | O=C(CNc1ccc(F)cc1F)NC(=O)NCc1ccco1 | -0.2% (inactive)
39 | COc1ccc(C(=O)/C=C/Nc2ccccn2)cc1 | 0.9% (inactive)
40 | COc1ccc(C(=O)C2CCCN(C(=O)c3cc4nc(C)cc(C)n4n3)C2)cc1F (configuration not stated) | 0.49% (inactive)
41 | C/C(=N/N1CCN(Cc2cccc3ccccc23)CC1)c1cccnc1 | -14.4% (inactive)
42 | Cc1cccc(C=CC(=O)c2ccc(Cl)cc2)c1 | 34.8% (active)
43 | CN(C)CCCN(C(=O)c1ccc(S(=O)(=O)N2CCCCCC2)cc1)c1nc2ccc(Br)cc2s1 | 22.3% (active)
44 | C/C(=N\NC(=O)c1ccc(C)cc1)C1C(=O)c2ccccc2C1=O | 5.2% (inactive)

Row | SMILES | inhibition
45 | O=C1/C(=C\c2ccc(O)cc2)CCC1CNc1ccc(Cl)cc1 (configuration not stated) | 23.7% (active)
46 | O=c1[nH][nH]c2c1[C@H](c1ccc(Cl)cc1)O[C@H](CCc1ccccc1)C2 | 29.6% (active)
47 | C=C1C(=O)[C@]23C[C@H]1CCC2[C@@]1(C)C(C[C@@H]3O)[C@](C)(C(=O)O)CC[C@@H]1O (some centres not stated) | 36.1% (active)
48 | CC(C)c1nnc(NC(=O)C2CC(=O)N(CCc3ccc(F)cc3)C2)s1 (configuration not stated) | -0.4% (inactive)
49 | CC1=CC(C)(C)Nc2ccc(OC(=O)C(Cc3ccccc3)N3C(=O)C4CCCCC4C3=O)cc21 (configuration not stated) | 47% (active)
50 | Cc1ccc(C2=NN(C(=O)CSc3nc(N)cc(N)n3)C(c3ccco3)C2)cc1 (configuration not stated) | 12.7% (inactive)
51 | Cc1ccc(NC(=S)N2CCN(c3ncccn3)CC2)cc1C | 5.22% (inactive)
52 | CCCCN1C(N)=NC[C@@H]1Cc1ccccc1 | 4.61% (inactive)
53 | O=C(Cc1ccccn1)c1ccc(O)cc1O | -1.78% (inactive)
54 | COC(C[C@@H]1O[C@@H]1C(=O)[C@H](C)OCc1ccccc1)OC | -0.78% (inactive)
55 | O=C(O)c1cccnc1NC1CCCC1 | 7.94% (inactive)
56 | COC(=O)[C@@]1(Cc2ccc(F)cc2)[C@H]2c3cc(C(=O)N4CCCC4)n(C[C@H](O)CO)c3C[C@H]2CN1C(=O)c1ccccc1 | 6.42% (inactive)
57 | O=C(c1cc(C2CCCCN2S(=O)(=O)c2ccccc2)on1)N1CCOCC1 (configuration not stated) | 3.58% (inactive)
58 | CCc1ccc(-c2cc(C(=O)NN3CCN(C)CC3)c3ccccc3n2)cc1 | 11.1% (inactive)
59 | COc1ccc(S(=O)(=O)N2CCN(C(=O)NC3CCCCC3)CC2)cc1 | -2.23% (inactive)
60 | Cc1cc(C)nc(SCc2nnc(SCC(=O)Nc3ncc(C)s3)n2Cc2ccco2)n1 | 19.3% (inactive)
61 | Cc1csc(NC(=O)C2CCN(S(=O)(=O)c3ccccc3)CC2)n1 | 2.8% (inactive)
62 | CCC(C(=O)OCCN(CC)CC)c1ccccc1 (configuration not stated) | 49.6% (active)
63 | CC(C)C1Cc2[nH][nH]c(=O)c2C(c2ccc(Cl)cc2)O1 (configuration not stated) | 4.21% (inactive)
64 | O=C(c1cc2sccc2n1Cc1ccc(F)cc1)N1CCc2ccccc21 | -4.45% (inactive)
65 | O=C(COC(=O)CN1C(=O)C2CCCCC2C1=O)Nc1ccc(F)c(F)c1F (configuration not stated) | -2.34% (inactive)
66 | COc1ccc(OC)c(/C(C)=N\NC(=O)c2cc3cc(Cl)ccc3n2C)c1 | 5.51% (inactive)

Row | SMILES | inhibition
67 | COC(=O)[C@@]12C[C@@H](CC(=O)NCc3cccc(C(F)(F)F)c3)C(=O)N(Cc3ccco3)C1=CCC(C)(C)C2 | -1.98% (inactive)
68 | COc1ccc(CCNC(=O)c2ccc(CS(=O)(=O)c3ccc(Br)cc3)o2)cc1OC | 5.5% (inactive)
69 | O=C(/C(=C/c1cccc(Cl)c1)c1nc2ccccc2[nH]1)c1ccccc1 | 23.3% (active)
70 | Cc1cc2nc(-c3ccc(F)cc3)c(Cc3ccsc3)n2c(C)c1Br | -2.1% (inactive)
71 | COc1ccc(CN2CCC(C)(Oc3cccc(F)c3)C2)c2ccccc12 (configuration not stated) | 1.04% (inactive)
72 | O=C(Nc1ccc(S(=O)(=O)N2CCOCC2)cc1)C1CCN(S(=O)(=O)c2ccc(Cl)cc2)CC1 | -0.02% (inactive)
73 | CSc1nccc(NC(=O)c2ccc(C(C)(C)C)cc2)n1 | -0.98% (inactive)
74 | CC(=O)OCCOCn1cnn2c(=O)c(Br)c(C)nc12 | -1.92% (inactive)
75 | O=c1oc2c(CN3CCCCC3)c(O)ccc2c2c1CCCCC2 | -1.69% (inactive)
76 | CCCCCNC(=O)C1C(=O)Nc2ccccc2C(=O)N1C(C)(C)C (configuration not stated) | 4.37% (inactive)
77 | Cc1nc2sc(C(c3ccco3)N3CCC4(CC3)OCCO4)c(O)n2n1 (configuration not stated) | 22.7% (active)
78 | O=C(NC1CCN(S(=O)(=O)c2ccc(F)cc2)CC1)c1ccccc1 | 4.55% (inactive)
79 | Cc1ccc(S(=O)(=O)N(C)C)cc1NC(=O)c1n[nH]c(=O)c2ccccc12 | 5.24% (inactive)
80 | CC(C)CNC(=S)NNC(=O)c1nn(C)cc1Cl | -4.74% (inactive)
81 | Cc1ccc(/C=C/C(=O)OCC(=O)NCc2ccc(Cl)cc2)o1 | 5.48% (inactive)
82 | Cc1nc2sc(C(c3ccco3)N3CCOCC3)c(O)n2n1 (configuration not stated) | 26.3% (active)
83 | COc1ccccc1C1/C(=C(/O)c2ccc(C)cc2)C(=O)C(=O)N1Cc1ccco1 (configuration not stated) | 28.4% (active)
84 | CCS(=O)(=O)Nc1ccc(C2=NN(S(=O)(=O)c3ccc(F)cc3)C(c3ccco3)C2)cc1 (configuration not stated) | 29.4% (active)
85 | COc1ccc(CNC(=O)c2c[nH]c3c(OC)cc(OC)cc3c2=O)cc1 | -1.89% (inactive)
86 | CN(C)c1cc(N)c2ccccc2n1 (tested in a mixture with another compound) | -3.32% (inactive)
87 | O=C(CS(=O)(=O)Cc1ccccc1)Nc1cccnc1 | -3.38% (inactive)
88 | CCOC(=O)c1nnn(CC(=O)Nc2cccc(F)c2)c1C(=O)OCC | -0.66% (inactive)

Row | SMILES | inhibition
89 | C=CCNC(=S)/N=c1/ccccn1Cc1ccccc1 | -6.7% (inactive)
90 | CCc1nnc(NC(=O)C2CC(=O)N(c3ccc4c(c3)OCCO4)C2)s1 (configuration not stated) | -9.44% (inactive)
91 | O=C1CC[C@@H](C(=O)N2CSC[C@@H]2C(=O)Nc2ccc(C(F)(F)F)cc2)N1 | -0.42% (inactive)
92 | COc1cc(N2C(=O)c3ccccc3C2=O)c(Cl)cc1C(=O)OCC(=O)N1CCOCC1 | -1.51% (inactive)
93 | C[C@@H](CN1CCC[C@H]1CN1C(N)=NC[C@@H]1Cc1ccccc1)N1C[C@@H](Cc2ccccc2)N(CCCC2CCCC2)C1=N | 34.8% (active)
94 | CC1CCCC(NC(=O)COC(=O)c2ccccc2C(=O)N(C)C2CCCCC2)C1C (configuration not stated) | 1.5% (inactive)
95 | COc1ccc(/C(O)=C2/C(=O)C(=O)N(CC3CCCO3)C2c2ccc(OC)c(OC)c2)cc1 (configuration not stated) | 1.46% (inactive)
96 | COc1ccc(C(C(=O)NC(C)(C)C)N(C(=O)Cn2nnc3ccccc32)c2ccc(C(C)=O)cc2)cc1O (configuration not stated) | -5.36% (inactive)
97 | O=C(CCN1CCc2ccccc2C(O)(c2ccccc2)C1)c1ccc2c(c1)OCCO2 (configuration not stated) | 40.8% (active)
98 | CCOC(=O)/C(=C\c1ccc([N+](=O)[O-])cc1)C(=O)c1cc(C(C)=O)c(Nc2ccccc2)s1 | -2.52% (inactive)
99 | Cc1cc(NC(=O)COC(=O)COc2ccc(Cl)cc2C)c([N+](=O)[O-])cc1C | 4.5% (inactive)
100 | Cc1noc(C)c1COc1ccccc1C(=O)N(C)CC(=O)Nc1cccc(F)c1 | 8.24% (inactive)
101 | O=C(NCC(=O)N(Cc1cccs1)C(C(=O)NC1CCCCC1)c1ccco1)c1cccs1 (configuration not stated) | -12.1% (inactive)
102 | CN(C)c1cccc(C(=O)N2CCC(n3nccc3NC(=O)C3CCOC3)CC2)c1 (configuration not stated) | -0.66% (inactive)
103 | CC(=O)N[C@H]1[C@H]([C@H](O)[C@H](O)CO)OC(C(=O)O)=C[C@@H]1O | 1.93% (inactive)
104 | Cc1cccc(NC(=O)c2ccc(OCC(=O)NCc3ccccc3)cc2)c1C | -5.25% (inactive)
105 | CNS(=O)(=O)c1cccc(C(=O)OCCCC(=O)c2ccccc2)c1 | 5.65% (inactive)
106 | CN(CC(=O)NCCc1ccc(F)cc1)CC(=O)Nc1ccc(F)c(F)c1F | 3.93% (inactive)
107 | O=C(CSc1nnc(CNC(=O)c2ccc(F)cc2)o1)Nc1ccc2c(c1)OCO2 | -2.58% (inactive)
